Results filed as inconclusive are left out. Activity calls are given as the source filed them. Unless noted, calls follow the shape of the dose curve; as a rule, active = well fitted curve in the direction sought with a large enough effect; inconclusive = small, poorly fitted or top-dose-only effect, or another doubt; inactive = no such curve, though single readings can be large; an effect the other way counts as inactive or inconclusive.
Key:
[1] = Cell Viability - BJ (AID 421; calls by dose curve;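 also: potency is read from the fitted curve at half-maximal effect; cells exposed to compound for 40 hours at 37 °C before readout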); settings: BJ fibroblast viability, qHTS
Summary of the method: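 Cytotoxicity as drop in intracellular ATP (CellTiter-Glo, 20 min RT) after 40 hr compound exposure of BJ fibroblasts at 37 °C. Titrations scaled between DMSO and 100 uM tamoxifen, Hill-fitted for AC50.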

[2] = Cell Viability - Jurkat (AID 426;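 active = dose-dependent loss of cell ATP signal giving a full or clear fitted curve, ranked by lower potency value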;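 also: potency is read from the fitted curve at half-maximal effect; cells exposed to compound for 40 hours at 37 °C before ATP read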); settings: qHTS
Summary of the method: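 Cells of the human T-cell leukemia line Jurkat (E6-1) are seeded at 5000 per well, treated with compound across a concentration range for 40 hours at 37 °C, then lysed with CellTiter-Glo; luminescence reports ATP.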

[3] = Cell Viability - Hek293 (AID 427;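 active = compounds whose dose-response curve shows a full or clear partial loss of cell viability, called from curve shape rather than a numeric limit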;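 also: potency is read from the fitted curve at half-maximal effect; cells exposed to compound for 40 hours at 37 °C before reading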); settings: qHTS
Summary of the method: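 Luminescent ATP content (CellTiter-Glo, 20 min at room temperature) was measured after a 40 hr, 37 °C compound exposure of HEK293 cells. AC50 values came from Hill-equation fits of qHTS concentration-response data normalized to DMSO and 100 uM tamoxifen.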

[4] = Cell Viability - HepG2 (AID 433; calls by dose curve;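 also: potency is read from the fitted curve at half-maximal effect; potency for ATP loss meaning cytotoxicity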); settings: qHTS
Summary of the method: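 Read-out is luciferase-based quantitation of cellular ATP as a measure of viable HepG2 cells after 40 h treatment at 37 °C. Signal decrease is scaled between DMSO-only and 100 uM tamoxifen controls, with AC50 fitted by the Hill equation.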

[5] = Cell Viability - MRC5 (AID 434; calls by dose curve;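 also: potency is read from the fitted curve at half-maximal effect; potency reflects cytotoxicity seen as loss of intracellular ATP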); settings: MRC5 lung fibroblast viability, qHTS
Summary of the method: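 AC50 values come from Hill-equation fits of intracellular ATP loss, measured by CellTiter-Glo luminescence. Normal lung fibroblasts (MRC5) had 40 hr compound treatment at 37 C, normalized between DMSO and 100 uM tamoxifen.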

[6] = Cell Viability - SK-N-SH (AID 435; calls by dose curve;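 also: potency is read from the fitted curve at half-maximal effect; compound exposure lasted 40 h at 37 °C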); settings: SK-N-SH neuroblastoma cell viability qHTS
Summary of the method: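 Luminescent ATP signal served as the viability read-out after 40 hours of compound treatment of human neuroblastoma SK-N-SH cells. Concentration-response data, scaled between DMSO and 100 uM tamoxifen, gave AC50 values by standard Hill modeling.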

[7] = target: Mitogen-activated protein kinase 10 (Mus musculus) (UniProt Q61831); test: JNK3 AlphaScreen Assay (AID 530; active = well fitted curve in either direction with a large enough effect, not every such curve was filed as active;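 also: kinase came from lysate of stimulated human HepG2 cells; signal reports phosphorylation of biotinylated GST-cJun 1-79 at Ser73 with 10 µM ATP; % is scaled to controls: 0 for no effect and ±100 for the full control effect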); settings: JNK3 lysate, c-Jun phosphorylation; series mostly up to 57.1 µM
Summary of the method: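 qHTS titrations with 15 min compound pre-incubation before adding ATP (10 uM final). Read-out: AlphaScreen of Ser73-phosphorylated biotin-GST-cJun using HepG2 lysate JNK3 activated by IL-1β and TNFα.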

[8] = Cell Viability - N2a (AID 540); settings: N2a mouse neuroblastoma cell viability; activity change, negative = cytotoxicity: at 92.2 µM (top of the series);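 also: cells exposed to compound for 40 h at 37 °C; plate controls were DMSO alone for no effect and tamoxifen control for full effect; nearly all actives have a fitted effect of over 45% in size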
Summary of the method: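 Cytotoxicity was scored as loss of cellular ATP in N2a cells, a mouse neuroblastoma line. Compounds are applied in a qHTS concentration series for 40 hr at 37 °C.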

[9] = Cell Viability - NIH 3T3 (AID 541); settings: NIH 3T3 cell viability, qHTS; activity change, negative = cytotoxicity: at 92.2 µM (top of the series);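 also: plate controls were DMSO alone for no effect and tamoxifen positive control for full effect; nearly all actives have a fitted effect of over 25% in size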
Summary of the method: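 Cells seeded at 1000/well, rested 5 hr at 37 °C, then dosed and incubated 40 hr at 37 °C. CellTiter-Glo added, 20 min room temperature, luminescence read. AC50 by Hill fit.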

[10] = Cell Viability - HUV-EC-C (AID 542); settings: HUV-EC-C endothelial cell viability, qHTS; series mostly up to 92.2 µM; also: % is scaled to controls: 0 for no effect and ±100 for the full control effect; nearly all actives have a fitted effect of over 35% in size
Summary of the method: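 Cells were seeded at 1000 per well and incubated 5 hr at 37 °C before compound addition. After 40 hr at 37 °C, CellTiter-Glo reagent was added for 20 min and luminescence read. AC50 values came from Hill-equation modelling.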

[11] = Cell Viability - H-4-II-E (AID 543); settings: H-4-II-E rat hepatoma viability; series mostly up to 92.2 µM; also: % is scaled to controls: 0 for no effect and ±100 for the full control effect; nearly all actives have a fitted effect of over 35% in size
Summary of the method: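 Cells seeded at 1500 per well and rested 5 hr; compounds added; 40 hr incubation at 37 °C; CellTiter-Glo added, 20 min at room temperature; luminescence read. Hill-equation fits gave AC50.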

[12] = Cell Viability - SH-SY5Y (AID 544); settings: SH-SY5Y neuroblastoma cell viability; viability change, negative = cytotoxic: at 92.2 µM (top of the series); also: nearly all actives have a fitted effect of over 55% in size
Summary of the method: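 Cells were plated at 1500 per well and allowed 5 hr at 37 °C. Compounds were added across a concentration range and incubated 40 hr at 37 °C. CellTiter-Glo was added for 20 min at room temperature before luminescence reading.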

[13] = Cell Viability - Renal Proximal Tubule (AID 545); settings: renal proximal tubule cells viability, primary cells of rat origin; series mostly up to 91.7 µM; also: nearly all actives have a fitted effect of over 40% in size
Summary of the method: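 Luminescent ATP signal (CellTiter-Glo) served as the viability read-out after 40 hr compound exposure of freshly isolated rat proximal tubule cells at 37 °C. Concentration-dependent ATP loss was fitted with the Hill equation to give AC50.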

[14] = Cell Viability - Mesenchymal (AID 546); settings: mesenchymal cells viability, qHTS; series mostly up to 91.7 µM;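 also: cells exposed to compound for 40 hours before reading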
Summary of the method: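 CellTiter-Glo luminescence (intracellular ATP, 20 min room temperature) after 40 hr compound exposure at 37 °C of 1000 glomerulus-derived human kidney mesenchymal cells/well; AC50 values obtained by fitting qHTS concentration-response data to the Hill equation.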

[15] = Cellular Toxicity (caspase-3) HepG2 (AID 654); settings: HepG2 caspase-3 activation, luminescence; series mostly up to 92.2 µM;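 also: cells exposed to compound for 16 hours before reading; 0% = DMSO alone and 100% = caspase signal from 100 µM tamoxifen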
Summary of the method: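 Caspase 3/7 activation in HepG2 is measured as rising luminescence after a 16 hr treatment at 37 °C. Values are scaled between DMSO basal and 100 uM tamoxifen, and AC50 is fitted with the Hill equation.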

[16] = Cellular Toxicity (caspase-3) Jurkat (AID 655); settings: Jurkat caspase-3 activation, luminescence; caspase-3 activation: at 92.2 µM (top of the series), DMSO = 0%, tamoxifen = 100%;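 also: cells exposed to compound for 16 h at 37 °C before reading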
Summary of the method: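 5000 Jurkat cells/well; compound 16 hr, 37 °C; Caspase-Glo 3/7 added, 20 min RT; luminescence read. Norm: DMSO = 0%, tamoxifen 100 uM = 100%. AC50, Hill model.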

[17] = Cellular Toxicity (caspase-3) HUV-EC-C (AID 656); settings: HUV-EC-C cells, caspase-3 activation (apoptosis), vehicle = 0, 100 µM tamoxifen = 100%; series mostly up to 92.2 µM
Summary of the method: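 qHTS; HUV-EC-C, 1000 cells/well; 5 hr settle, 16 hr cmpd, 37°C; Caspase-Glo 3/7, 20 min RT; luminescence. Norm: DMSO = 0%, tamoxifen 100 uM = 100%. Hill-fit AC50.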

[18] = Cellular Toxicity (caspase-3) SHSY5Y (AID 657); settings: SH-SY5Y caspase-3 activation, DMSO zero, 10 µM staurosporine = 100%; series mostly up to 91.7 µM;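 also: cells exposed to compound for 16 hours at 37 °C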
Summary of the method: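 qHTS, SH-SY5Y, 1500 cells/well, 5 h pre-incubation 37 °C; compound 16 h 37 °C; Caspase-Glo 3/7 1 h RT; luminescence. Norm.: DMSO = 0, 10 uM staurosporine = 100%. Hill fit → AC50.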

[19] = Cellular Toxicity (caspase-3) BJ (AID 658); settings: BJ fibroblasts, luminescence, normalized: DMSO 0%, staurosporine 100%; series mostly up to 91.7 µM;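 also: cells exposed to compound for 16 hours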
Summary of the method: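 Caspase-Glo 3/7 luminescence, read 1 hr after reagent at room temperature, in normal BJ fibroblasts exposed 16 hours at 37 °C. AC50 values from Hill-equation concentration-response, scaled between DMSO basal and 10 uM staurosporine as 100%.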

[20] = Cellular Toxicity (caspase-3) MRC-5 (AID 659); settings: MRC-5 cells, luminescence, normalized: DMSO 0%, 10 µM staurosporine 100%; series mostly up to 91.7 µM
Summary of the method: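 Luminescent Caspase-Glo 3/7 read-out (1 h, room temperature) after a 16 h, 37 °C compound exposure of MRC-5 lung fibroblasts at 1500 cells/well. Concentration-response AC50 from Hill equation; 0% DMSO, 100% 10 uM staurosporine.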

Cc1cc(C)c(N)cc1C
inactive: Potency [1] > 92 µM | Potency [2] > 92 µM | Potency [3] > 92 µM | Potency [4] > 92 µM | Potency [5] > 92 µM | Potency [6] > 92 µM | outcome [7] | activity change, negative = cytotoxicity [8] -1.04% | Potency [9] | Potency [10] | Potency [11] | Potency [12] | Potency [13] | Potency [14] | Potency [15] | caspase-3 activation [16] -1.78% | outcome [17] | outcome [18] | outcome [19] | outcome [20]

CCc1ccccc1
inactive: Potency [1] > 92 µM | Potency [2] > 92 µM | Potency [3] > 92 µM | Potency [4] > 92 µM | Potency [5] > 92 µM | Potency [6] > 92 µM | outcome [7] | activity change, negative = cytotoxicity [8] -7.66% | Potency [9] | Potency [10] | Potency [11] | Potency [12] | Potency [13] | Potency [14] | Potency [15] | caspase-3 activation [16] 1.71% | outcome [17] | outcome [18] | outcome [19] | outcome [20]

Cc1cccc2cccnc12
inactive: Potency [1] > 92 µM | Potency [2] > 92 µM | Potency [3] > 92 µM | Potency [4] > 92 µM | Potency [5] > 92 µM | Potency [6] > 92 µM | outcome [7] | activity change, negative = cytotoxicity [8] -0.348% | Potency [9] | Potency [10] | Potency [11] | Potency [12] | Potency [13] | Potency [14] | Potency [15] | caspase-3 activation [16] -0.137% | outcome [17] | outcome [18] | outcome [19] | outcome [20]

NCCCCCCN
inactive: Potency [1] > 92 µM | Potency [2] > 92 µM | Potency [3] > 92 µM | Potency [4] > 92 µM | Potency [5] > 92 µM | Potency [6] > 92 µM | outcome [7] | activity change, negative = cytotoxicity [8] -4.05% | Potency [9] | Potency [10] | Potency [11] | Potency [12] | Potency [13] | Potency [14] | Potency [15] | caspase-3 activation [16] -1.28% | outcome [17] | outcome [18] | outcome [19] | outcome [20]

Cc1cccc(C)c1[N+](=O)[O-]
inactive: Potency [1] > 92 µM | Potency [2] > 92 µM | Potency [3] > 92 µM | Potency [4] > 92 µM | Potency [5] > 92 µM | Potency [6] > 92 µM | outcome [7] | activity change, negative = cytotoxicity [8] -11.3% | Potency [9] | Potency [10] | Potency [11] | Potency [12] | Potency [13] | Potency [14] | Potency [15] | caspase-3 activation [16] 0.339% | outcome [17] | outcome [18] | outcome [19] | outcome [20]

Cc1cccc(C)c1
inactive: Potency [1] > 92 µM | Potency [2] > 92 µM | Potency [3] > 92 µM | Potency [4] > 92 µM | Potency [5] > 92 µM | Potency [6] > 92 µM | outcome [7] | activity change, negative = cytotoxicity [8] 2.48% | Potency [9] | Potency [10] | Potency [11] | Potency [12] | Potency [13] | Potency [14] | Potency [15] | caspase-3 activation [16] -2.27% | outcome [17] | outcome [18] | outcome [19] | outcome [20]

NC(=O)c1cccc([N+](=O)[O-])c1
inactive: Potency [1] > 92 µM | Potency [2] > 92 µM | Potency [3] > 92 µM | Potency [4] > 92 µM | Potency [5] > 92 µM | Potency [6] > 92 µM | outcome [7] | activity change, negative = cytotoxicity [8] -1.6% | Potency [9] | Potency [10] | Potency [11] | Potency [12] | Potency [13] | Potency [14] | Potency [15] | caspase-3 activation [16] -0.315% | outcome [17] | outcome [18] | outcome [19] | outcome [20]

NC(=O)CCCCC(N)=O
inactive: Potency [1] > 92 µM | Potency [2] > 92 µM | Potency [3] > 92 µM | Potency [4] > 92 µM | Potency [5] > 92 µM | Potency [6] > 92 µM | outcome [7] | activity change, negative = cytotoxicity [8] -5.03% | Potency [9] | Potency [10] | Potency [11] | Potency [12] | Potency [13] | Potency [14] | Potency [15] | caspase-3 activation [16] 2.15% | outcome [17] | outcome [18] | outcome [19] | outcome [20]

O=C(Cl)c1c(Cl)cccc1Cl
inactive: Potency [1] > 92 µM | Potency [2] > 92 µM | Potency [3] > 92 µM | Potency [4] > 92 µM | Potency [5] > 92 µM | Potency [6] > 92 µM | outcome [7] | activity change, negative = cytotoxicity [8] 1.05% | Potency [9] | Potency [10] | Potency [11] | Potency [12] | Potency [13] | Potency [14] | Potency [15] | caspase-3 activation [16] 2.4% | outcome [17] | outcome [18] | outcome [19] | outcome [20]

CCCCN(CCO)CCCC
inactive: Potency [1] > 92 µM | Potency [2] > 92 µM | Potency [3] > 92 µM | Potency [4] > 92 µM | Potency [5] > 92 µM | Potency [6] > 92 µM | outcome [7] | activity change, negative = cytotoxicity [8] -15.2% | Potency [9] | Potency [10] | Potency [11] | Potency [12] | Potency [13] | Potency [14] | Potency [15] | caspase-3 activation [16] -0.474% | outcome [17] | outcome [18] | outcome [19] | outcome [20]
